According to ChEMBL document CHEMBL1961873, “Compounds: GSK PKIS; Assays: Nanosyn kinase panel” (2012):

Assays:
[1] = biological target: Rho-associated protein kinase 1 (Homo sapiens) (UniProt Q13464); conditions: at 1 µM;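 note: reported values are mean percent inhibition of ROCK1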
[2] = biological target: Rho-associated protein kinase 2 (Homo sapiens) (UniProt O75116); conditions: at 0.1 µM
[3] = biological target: Rho-associated protein kinase 2 (Homo sapiens) (UniProt O75116); conditions: at 1 µM
[4] = biological target: Ribosomal protein S6 kinase alpha-1 (Homo sapiens) (UniProt Q15418); conditions: at 0.1 µM
Ribosomal protein S6 kinase alpha-1 (Homo sapiens), sequence (Q15418 whole entry): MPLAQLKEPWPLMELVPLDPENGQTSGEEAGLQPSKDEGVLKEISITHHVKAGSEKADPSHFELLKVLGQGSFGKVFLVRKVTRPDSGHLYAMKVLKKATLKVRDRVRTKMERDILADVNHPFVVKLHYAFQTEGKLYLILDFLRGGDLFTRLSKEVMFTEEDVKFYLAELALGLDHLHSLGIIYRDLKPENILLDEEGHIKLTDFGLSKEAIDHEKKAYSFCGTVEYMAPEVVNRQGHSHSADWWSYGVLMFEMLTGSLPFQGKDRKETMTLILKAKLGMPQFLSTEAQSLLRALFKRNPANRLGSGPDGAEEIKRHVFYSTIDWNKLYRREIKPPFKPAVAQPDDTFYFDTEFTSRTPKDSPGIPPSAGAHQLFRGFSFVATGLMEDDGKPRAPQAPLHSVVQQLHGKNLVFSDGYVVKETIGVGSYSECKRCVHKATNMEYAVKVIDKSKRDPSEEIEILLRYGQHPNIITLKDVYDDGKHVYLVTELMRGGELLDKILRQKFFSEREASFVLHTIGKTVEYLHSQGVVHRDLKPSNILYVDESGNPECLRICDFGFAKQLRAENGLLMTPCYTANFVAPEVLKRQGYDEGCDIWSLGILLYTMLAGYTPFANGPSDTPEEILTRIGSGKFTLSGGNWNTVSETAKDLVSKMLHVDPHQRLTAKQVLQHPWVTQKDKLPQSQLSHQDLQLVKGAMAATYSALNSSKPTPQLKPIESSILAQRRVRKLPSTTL

[5] = biological target: Ribosomal protein S6 kinase alpha-1 (Homo sapiens) (UniProt Q15418); conditions: at 1 µM
[6] = biological target: Ribosomal protein S6 kinase alpha-3 (Homo sapiens) (UniProt P51812); conditions: at 0.1 µM
Ribosomal protein S6 kinase alpha-3 (Homo sapiens), sequence (P51812 whole entry): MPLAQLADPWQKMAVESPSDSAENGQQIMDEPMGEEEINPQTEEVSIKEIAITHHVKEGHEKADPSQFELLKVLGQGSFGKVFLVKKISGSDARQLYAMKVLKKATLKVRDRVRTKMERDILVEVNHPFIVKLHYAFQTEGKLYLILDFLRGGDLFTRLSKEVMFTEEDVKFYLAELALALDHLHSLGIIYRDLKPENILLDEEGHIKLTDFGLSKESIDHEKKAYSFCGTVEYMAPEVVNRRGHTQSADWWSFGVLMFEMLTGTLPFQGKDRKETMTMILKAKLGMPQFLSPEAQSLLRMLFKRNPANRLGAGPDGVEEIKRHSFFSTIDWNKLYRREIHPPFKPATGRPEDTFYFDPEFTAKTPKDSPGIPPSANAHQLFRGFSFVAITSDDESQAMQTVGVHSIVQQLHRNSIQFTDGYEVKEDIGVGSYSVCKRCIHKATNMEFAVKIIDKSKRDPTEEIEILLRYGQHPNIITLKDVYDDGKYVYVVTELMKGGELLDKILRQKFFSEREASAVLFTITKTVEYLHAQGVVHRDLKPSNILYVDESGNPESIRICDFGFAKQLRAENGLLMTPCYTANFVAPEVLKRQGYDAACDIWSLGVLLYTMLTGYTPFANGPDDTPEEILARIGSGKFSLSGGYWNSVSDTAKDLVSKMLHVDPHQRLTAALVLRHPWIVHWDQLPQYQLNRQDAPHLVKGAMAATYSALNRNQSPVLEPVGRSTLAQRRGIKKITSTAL

[7] = biological target: Ribosomal protein S6 kinase alpha-3 (Homo sapiens) (UniProt P51812); conditions: at 1 µM
[8] = biological target: Ribosomal protein S6 kinase alpha-2 (Homo sapiens) (UniProt Q15349); conditions: at 0.1 µM
[9] = biological target: Ribosomal protein S6 kinase alpha-2 (Homo sapiens) (UniProt Q15349); conditions: at 1 µM
[10] = biological target: Ribosomal protein S6 kinase alpha-6 (Homo sapiens) (UniProt Q9UK32); conditions: at 0.1 µM
[11] = biological target: Ribosomal protein S6 kinase alpha-6 (Homo sapiens) (UniProt Q9UK32); conditions: at 1 µM
[12] = biological target: T1, Serine/threonine-protein kinase Sgk1 (Homo sapiens) (UniProt O00141); conditions: at 0.1 µM
T1 sequence (whole entry): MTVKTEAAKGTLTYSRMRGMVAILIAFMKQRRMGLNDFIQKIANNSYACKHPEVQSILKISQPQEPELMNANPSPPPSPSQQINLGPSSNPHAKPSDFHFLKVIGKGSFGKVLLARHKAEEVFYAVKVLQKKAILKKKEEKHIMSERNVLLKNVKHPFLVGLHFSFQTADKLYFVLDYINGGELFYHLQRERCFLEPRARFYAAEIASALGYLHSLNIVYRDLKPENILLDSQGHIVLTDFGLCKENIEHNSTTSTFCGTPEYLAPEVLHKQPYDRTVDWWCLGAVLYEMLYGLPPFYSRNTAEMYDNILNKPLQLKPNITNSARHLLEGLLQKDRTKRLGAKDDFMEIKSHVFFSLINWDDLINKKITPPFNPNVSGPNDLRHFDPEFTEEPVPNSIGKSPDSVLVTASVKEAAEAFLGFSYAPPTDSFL

[13] = biological target: T1, Serine/threonine-protein kinase Sgk1 (Homo sapiens); conditions: at 1 µM
[14] = biological target: T2, Serine/threonine-protein kinase Sgk2 (Homo sapiens) (UniProt Q9HBY8); conditions: at 0.1 µM
T2 sequence (whole entry): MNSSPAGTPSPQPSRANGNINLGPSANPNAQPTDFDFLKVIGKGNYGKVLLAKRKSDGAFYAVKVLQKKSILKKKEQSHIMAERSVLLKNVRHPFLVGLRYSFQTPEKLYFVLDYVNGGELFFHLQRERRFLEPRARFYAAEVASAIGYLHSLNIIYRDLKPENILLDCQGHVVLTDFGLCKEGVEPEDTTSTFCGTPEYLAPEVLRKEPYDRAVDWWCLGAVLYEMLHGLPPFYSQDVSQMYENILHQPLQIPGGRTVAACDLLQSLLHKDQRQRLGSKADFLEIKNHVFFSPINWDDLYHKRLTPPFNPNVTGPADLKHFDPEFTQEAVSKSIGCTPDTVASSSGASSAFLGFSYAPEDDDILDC

[15] = biological target: T2, Serine/threonine-protein kinase Sgk2 (Homo sapiens); conditions: at 1 µM
[16] = biological target: T3, Serine/threonine-protein kinase Sgk3 (Homo sapiens) (UniProt Q96BR1); conditions: at 0.1 µM
T3 sequence (whole entry): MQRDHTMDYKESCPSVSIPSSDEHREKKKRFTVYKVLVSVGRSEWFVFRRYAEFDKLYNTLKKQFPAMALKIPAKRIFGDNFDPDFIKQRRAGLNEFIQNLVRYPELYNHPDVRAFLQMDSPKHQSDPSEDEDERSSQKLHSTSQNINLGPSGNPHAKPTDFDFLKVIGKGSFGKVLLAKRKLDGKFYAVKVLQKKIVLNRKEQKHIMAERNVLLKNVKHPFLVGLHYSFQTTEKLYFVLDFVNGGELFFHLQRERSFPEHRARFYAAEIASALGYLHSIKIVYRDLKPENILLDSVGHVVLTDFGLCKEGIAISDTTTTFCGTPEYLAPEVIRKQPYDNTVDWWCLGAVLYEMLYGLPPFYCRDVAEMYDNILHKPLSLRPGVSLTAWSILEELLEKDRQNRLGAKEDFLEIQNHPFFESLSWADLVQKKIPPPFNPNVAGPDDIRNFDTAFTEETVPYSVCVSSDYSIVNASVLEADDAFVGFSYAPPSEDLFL

[17] = biological target: T3, Serine/threonine-protein kinase Sgk3 (Homo sapiens); conditions: at 1 µM
[18] = biological target: 5'-AMP-activated protein kinase catalytic subunit alpha-1 (Homo sapiens) (UniProt Q13131); conditions: at 0.1 µM
[19] = biological target: 5'-AMP-activated protein kinase catalytic subunit alpha-1 (Homo sapiens) (UniProt Q13131); conditions: at 1 µM
[20] = biological target: 5'-AMP-activated protein kinase catalytic subunit alpha-2 (Homo sapiens) (UniProt P54646); conditions: at 0.1 µM;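 note: mean inhibition measured on the AMPK complex of alpha2, beta1 and gamma1 subunits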
5'-AMP-activated protein kinase catalytic subunit alpha-2 (Homo sapiens), sequence (P54646 whole entry, looked up): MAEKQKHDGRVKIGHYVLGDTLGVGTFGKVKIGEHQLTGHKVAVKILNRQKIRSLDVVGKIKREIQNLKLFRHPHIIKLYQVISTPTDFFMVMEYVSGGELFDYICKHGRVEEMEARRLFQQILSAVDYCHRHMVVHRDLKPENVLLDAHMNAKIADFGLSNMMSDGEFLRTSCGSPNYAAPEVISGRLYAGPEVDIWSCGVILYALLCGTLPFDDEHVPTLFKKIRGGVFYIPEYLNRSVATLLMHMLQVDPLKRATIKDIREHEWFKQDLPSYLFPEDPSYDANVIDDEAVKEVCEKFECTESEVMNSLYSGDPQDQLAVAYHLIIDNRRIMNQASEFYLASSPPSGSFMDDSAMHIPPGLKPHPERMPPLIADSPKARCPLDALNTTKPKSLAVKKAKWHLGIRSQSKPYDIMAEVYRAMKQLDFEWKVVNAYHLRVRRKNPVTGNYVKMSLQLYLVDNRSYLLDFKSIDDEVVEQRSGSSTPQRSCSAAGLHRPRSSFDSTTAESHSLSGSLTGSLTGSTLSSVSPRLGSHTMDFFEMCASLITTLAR

Rho-associated protein kinase 1 (Homo sapiens), sequence (Q13464 2-1354 limits assumed): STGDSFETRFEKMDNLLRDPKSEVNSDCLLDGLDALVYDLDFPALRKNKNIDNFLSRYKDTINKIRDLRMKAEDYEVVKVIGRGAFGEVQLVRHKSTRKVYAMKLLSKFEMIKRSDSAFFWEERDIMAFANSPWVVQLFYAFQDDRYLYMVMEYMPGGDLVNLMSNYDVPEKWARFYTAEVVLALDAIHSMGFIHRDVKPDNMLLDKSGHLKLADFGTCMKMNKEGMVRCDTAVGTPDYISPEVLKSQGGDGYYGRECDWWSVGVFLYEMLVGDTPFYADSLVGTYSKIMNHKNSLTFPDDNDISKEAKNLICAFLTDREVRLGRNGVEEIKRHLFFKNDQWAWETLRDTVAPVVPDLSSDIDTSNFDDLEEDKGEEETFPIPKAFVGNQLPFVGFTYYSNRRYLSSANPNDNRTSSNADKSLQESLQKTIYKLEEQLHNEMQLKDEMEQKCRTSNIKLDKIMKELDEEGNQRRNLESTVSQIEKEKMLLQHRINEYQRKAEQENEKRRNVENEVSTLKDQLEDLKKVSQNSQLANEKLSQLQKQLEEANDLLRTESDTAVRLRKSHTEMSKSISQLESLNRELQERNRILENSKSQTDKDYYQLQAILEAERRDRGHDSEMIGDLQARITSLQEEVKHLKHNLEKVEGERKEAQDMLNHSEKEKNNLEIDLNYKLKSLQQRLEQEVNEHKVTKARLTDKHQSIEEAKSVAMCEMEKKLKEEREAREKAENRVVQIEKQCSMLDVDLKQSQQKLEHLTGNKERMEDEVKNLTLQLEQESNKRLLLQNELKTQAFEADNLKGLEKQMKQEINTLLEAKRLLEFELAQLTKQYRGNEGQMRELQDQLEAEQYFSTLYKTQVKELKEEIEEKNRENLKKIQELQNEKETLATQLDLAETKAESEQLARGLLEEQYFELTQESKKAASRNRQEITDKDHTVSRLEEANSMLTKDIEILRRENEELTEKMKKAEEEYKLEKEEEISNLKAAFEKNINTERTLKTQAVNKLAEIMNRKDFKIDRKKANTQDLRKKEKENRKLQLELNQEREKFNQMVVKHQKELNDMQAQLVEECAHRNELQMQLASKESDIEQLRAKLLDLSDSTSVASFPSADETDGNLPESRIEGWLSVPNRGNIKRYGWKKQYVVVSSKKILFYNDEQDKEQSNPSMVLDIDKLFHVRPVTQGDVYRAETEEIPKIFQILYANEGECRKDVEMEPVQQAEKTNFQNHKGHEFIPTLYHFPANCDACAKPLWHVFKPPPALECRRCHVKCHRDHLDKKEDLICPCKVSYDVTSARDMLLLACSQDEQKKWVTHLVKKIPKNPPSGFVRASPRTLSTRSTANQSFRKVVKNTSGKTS
Rho-associated protein kinase 2 (Homo sapiens), sequence (O75116 whole entry, looked up): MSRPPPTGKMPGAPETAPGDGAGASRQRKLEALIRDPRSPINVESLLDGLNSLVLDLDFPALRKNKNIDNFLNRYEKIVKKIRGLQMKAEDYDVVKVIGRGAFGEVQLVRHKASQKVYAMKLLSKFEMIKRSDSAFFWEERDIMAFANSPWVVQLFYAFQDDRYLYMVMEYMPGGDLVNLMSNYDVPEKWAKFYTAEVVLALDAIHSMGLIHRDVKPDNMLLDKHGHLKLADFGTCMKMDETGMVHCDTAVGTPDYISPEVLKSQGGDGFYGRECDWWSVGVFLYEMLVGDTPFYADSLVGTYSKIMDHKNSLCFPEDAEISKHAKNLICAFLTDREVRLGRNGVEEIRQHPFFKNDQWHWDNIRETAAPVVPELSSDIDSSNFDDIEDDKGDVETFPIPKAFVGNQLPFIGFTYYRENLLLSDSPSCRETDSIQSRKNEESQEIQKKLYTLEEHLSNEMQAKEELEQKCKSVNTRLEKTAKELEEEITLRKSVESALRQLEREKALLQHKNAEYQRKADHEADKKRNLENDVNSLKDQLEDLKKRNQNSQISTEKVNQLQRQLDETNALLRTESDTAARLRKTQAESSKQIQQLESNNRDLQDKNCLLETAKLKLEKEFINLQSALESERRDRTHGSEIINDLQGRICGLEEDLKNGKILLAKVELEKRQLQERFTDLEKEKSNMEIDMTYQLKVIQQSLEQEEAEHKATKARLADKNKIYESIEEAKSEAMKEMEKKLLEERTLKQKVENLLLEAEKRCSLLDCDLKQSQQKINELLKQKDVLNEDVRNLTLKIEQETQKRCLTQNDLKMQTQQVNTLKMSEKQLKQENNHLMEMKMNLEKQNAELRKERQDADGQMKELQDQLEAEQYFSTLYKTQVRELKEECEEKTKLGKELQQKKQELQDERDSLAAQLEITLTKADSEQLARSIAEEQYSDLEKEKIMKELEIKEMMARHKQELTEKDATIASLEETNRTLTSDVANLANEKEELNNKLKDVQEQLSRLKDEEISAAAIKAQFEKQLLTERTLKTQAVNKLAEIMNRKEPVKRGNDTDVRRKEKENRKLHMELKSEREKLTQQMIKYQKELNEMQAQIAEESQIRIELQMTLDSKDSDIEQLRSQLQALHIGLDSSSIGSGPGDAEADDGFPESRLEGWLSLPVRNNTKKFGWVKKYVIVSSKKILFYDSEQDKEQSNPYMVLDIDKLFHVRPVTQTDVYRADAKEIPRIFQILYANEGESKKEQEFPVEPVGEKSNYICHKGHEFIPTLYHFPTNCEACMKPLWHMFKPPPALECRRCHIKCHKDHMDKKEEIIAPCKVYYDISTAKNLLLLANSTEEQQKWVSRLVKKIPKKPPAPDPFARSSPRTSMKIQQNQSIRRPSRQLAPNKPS

Row | Structure (SMILES) | inhibition [1] | inhibition [2] | inhibition [3] | inhibition [4] | inhibition [5] | inhibition [6] | inhibition [7] | inhibition [8] | inhibition [9] | inhibition [10] | inhibition [11] | inhibition [12] | inhibition [13] | inhibition [14] | inhibition [15] | inhibition [16] | inhibition [17] | inhibition [18] | inhibition [19] | inhibition [20]
1 | Fc1cccc(COc2ccc(Nc3ncnc4cc(-c5ccc[nH]5)sc34)cc2Cl)c1 | 1.71% | 1.64% | 2.17% | 2.06% | 0.75% | 2.4% | 2.56% | 1.77% | 2.41% | 1.15% | 2.27% | 1.92% | 3.96% | -0.18% | 5.58% | 0.1% | 4.46% | 1.8% | 0.98% | 3.81%
2 | COc1ccccc1Nc1ncc(-c2ccccc2)o1 | 3.7% | 4.07% | 3.77% | 0.8% | 23.5% | -0.3% | 0.19% | 3.05% | 4.52% | 0.08% | 0.95% | 2.95% | 4.31% | 5.64% | 0.66% | 4.99% | 3.37% | 1.74% | 3.31% | 3.16%
3 | Nc1nc(-c2ccc3c(c2)C(=Cc2cc(Br)c(O)c(Br)c2)C(=O)N3)cs1 | -0.02% | -0.52% | 2.2% | -0.32% | 4.1% | -0.26% | 1.6% | -0.77% | 1.44% | -0.07% | 2.87% | 0.99% | 0.56% | 0.38% | 2.1% | -0.67% | -0.04% | -0.3% | 6.79% | 3.28%
4 | O=C1Nc2ccc(C(=O)c3ccco3)cc2C1=Cc1cc(Cl)c(O)c(Cl)c1 | 7.03% | 2.19% | 12.1% | 3.17% | 11.9% | 0.85% | 6.32% | 1.45% | 9.07% | 1.47% | 12% | 1.08% | 5.11% | 1.59% | 3.35% | 1.55% | 2.25% | 4.48% | 21.4% | 3.01%
5 | COc1ccc(-c2nn3ncccc3c2-c2ccnc(Nc3ccc(Cl)c(C(F)(F)F)c3)n2)cc1 | 0.16% | 0.42% | 5.75% | 1.97% | 4.11% | 1.72% | 3.67% | 0.41% | 2.22% | 0.23% | 0.85% | 1.68% | 4.61% | -2.66% | 0.76% | 2.3% | 2.89% | 2.31% | 2.56% | 0.17%
6 | COc1cc2ncn(-c3cc(OCc4ccccc4Cl)c(C(N)=O)s3)c2cc1OC | 0.6% | -0.16% | 2.11% | 0.91% | 3.5% | 0.95% | 7.69% | 1.46% | 8.47% | 2.26% | 17.2% | 0.97% | 1.67% | 0.56% | 0.22% | 2.12% | 0.41% | 1.36% | 10.7% | 4.07%
7 | NC(=O)c1cccc(Nc2nccc(Nc3cccc4[nH]ncc34)n2)c1 | 7.57% | 1.22% | 13.4% | -0.17% | 7.69% | -0.11% | 8.36% | -1.89% | 2.72% | 0.56% | 9.04% | -1.84% | 1.71% | -4.35% | -0.81% | -4.06% | -1.36% | 3.35% | 18.5% | 2.4%
8 | O=C1NC(=O)C(c2ccccc2Cl)=C1Nc1cccc(O)c1 | 4.61% | 6.16% | 3.66% | 1.82% | 4.3% | 1.65% | 4.49% | 2.1% | 6.19% | 0.75% | 7.12% | 1.25% | 2.8% | 0.71% | 1.41% | 4.44% | 0.72% | 1.85% | 5.89% | -0.21%
9 | CN(C)c1cc2c(Nc3ccc4nc(Cc5ccccc5)[nH]c4c3)ncnc2cn1 | 2.36% | 3.17% | 5.65% | 2.97% | 4.02% | 2.23% | 2.55% | 2.08% | 3.2% | 2.02% | 3.9% | 3.83% | 2.79% | 2.52% | 6.52% | 3.71% | 4.16% | 4.31% | 3.22% | 4.92%
10 | CCCN1CCC=C(c2ccc(Nc3nc(Nc4ccccc4C(N)=O)c4cc[nH]c4n3)c(C)c2)C1 | 8.96% | 2.53% | 12.8% | 19.8% | 54.6% | 9.39% | 39.4% | 3.72% | 19.2% | 11.7% | 38.9% | 1.16% | 5.7% | 1.55% | 1.12% | 2.67% | 2.94% | 4.78% | 29.5% | 8.68%
11 | CC1=C(C(=O)Nc2ccc3[nH]ncc3c2)C(c2ccc(F)cc2)NC(=O)N1 (configuration not stated) |  | 64.1% | 74.5% | 2.36% | 15.7% | 2.28% | 11.2% | 2.36% | 7.93% | 2.07% | 2.82% | 1.11% | 7.18% | -1.1% | 4.13% | 4.02% | 6.8% | 3.82% | 20.4% | 3.59%
12 | CCn1c(-c2nonc2N)nc2cncc(C(=O)N3CCNCC3)c21 |  | 3.45% | 4.33% | 1.84% | 3.1% | 0.8% | -0.05% | 3.17% | 3.01% | 1.32% | 2.55% | 1.92% | 4.77% | 3.56% | 4.56% | 5.25% | 6.39% | 3.24% | 4.88% | 8.15%
13 | CC1=C(C(=O)Nc2ccc3[nH]ncc3c2)C(c2ccc3ccccc3c2)CC(=O)N1 (configuration not stated) |  | 77% | 84.2% | 3.94% | 26.4% | 2.4% | 21.3% | 2.26% | 13.7% | 1.04% | 7.45% | 2.12% | 7.38% | 3% | 16.6% | 1.33% | 10.3% | 7.34% | 41% | 2.46%
14 | CCCN1CCC(Oc2cc(Nc3nc(Nc4cccc(F)c4C(N)=O)c4cc[nH]c4n3)c(OC)cc2Cl)CC1 | 8.85% | 1.22% | 7.48% | 0.01% | 7.33% | 0.89% | 3.26% | -0.12% | 0.95% | 1.35% | 4.14% | 0.54% | 0.96% | 0.41% | 1.93% | -0.88% | -2.21% | 3.28% | 8.12% | 1.83%
